In general, AC50 refers to the midpoint of the concentration-response curve, whichever way the signal moves.

The source made the active and inactive calls. How the source made its calls: active means hit-call score of the fitted dose curve at least 0.9, where 1 is the maximum; inactive means score below 0.9.

The values below come from PubChem BioAssay (EPA / NIEHS).

This assay is described as follows: ATG_M_19_CIS: Attagene CIS-FACTORIAL HepG2 Assay for M19 Transcription Factor (Internal Marker) (AID 2282939). To be noted: HepG2 Attagene CIS-FACTORIAL M19 internal marker reporter; actives raise or lower the signal. As for the experimental part:
ATG_CIS is a cell-based, multiplexed-readout assay that uses HepG2, a human liver cell line, with measurements taken at 24 hours after chemical dosing in a 24-well plate.ATG_M_19_CIS is one of 52 assay component(s) measured or calculated from the ATG_CIS assay. It is designed to make measurements of mRNA induction, a form of inducible reporter, as detected with fluorescence intensity signals by Reverse transcription polymerase chain reaction (RT-PCR) and Capillary electrophoresis technology.Data from the assay component ATG_M_19_CIS was analyzed into 1 assay endpoint. This assay endpoint, ATG_M_19_CIS, was analyzed with bidirectional fitting relative to DMSO as the negative control and baseline of activity. Using a type of inducible reporter, measures of mRNA for gain or loss-of-signal activity can be used to understand the background control at the transcription factor-level as they relate to the gene . Furthermore, this assay endpoint can be referred to as a secondary readout, because this assay has produced multiple assay endpoints where this one serves a background control function. To generalize the intended target to other relatable targets, this assay endpoint is annotated to the background measurement intended target family, where the subfamily is internal marker.
Human liver HepG2 cells are transiently transfected with multiple reporter transcription units (MRTUs) in 6-well plates using FuGene 6 reagent (Roche; 3 ml FuGene/1 mg DNA). The MRTU constructs are regulated by a cis-regulating element (promoter). […] A major difference between the CIS and TRANS system is that in CIS activities of endogenous TFs are measured, whereas the TRANS assay evaluates changes in activities of exogenous, chimeric NR-Gal4 proteins. […] At the end of 24 hour incubation, total RNA was isolated using TriZol reagent (Invitrogen). The isolated RNA is then reverse-transcribed using oligo(dT) primer and Mo-MLV reverse transcriptase (Invitrogen) with DNAse I (Ambion) treatment for 30 min. The one-tenth of the produced cDNA was amplified by PCR using Taq DNA polymerase (Invitrogen) and two reporter sequence-specific primers. The PCR products were fluorescently labeled by primer extension with 6-arboxyfluorescein (6-FAM) 5'-labeled reporter sequence-specific primer (2 min at 95 C, 20 s at 68 C and 10 min at 72 C) and these products were digested with 5U of HpaI (New England Biolabs) for 2h at 37 C. The fragments were purified using Qiaquick PCR columns (Qiagen), analyzed on an ABI 3130xL genetic analyzer (Applied Biosystems) with peak positions identified by using a set of X-rhodamine (ROX)-labeled MapMarker1000 molecular weight standards (BioVentures). The raw capillary electrophoresis data was processed using Attagraph software (Attagene).
As to `NC(=O)C(F)(F)C(F)(F)C(F)(F)F`, the compound was called inactive.
As for `CCOC(OCC)OCC`, the compound was classed as inactive.
On the same count and under the same terms, under `OCCC(O)CO` (stereo not given) stands “inactive”.
Regarding `O=C(O)CCC(F)(F)C(F)(F)C(F)(F)F`, the result was inactive.
Still for that read-out and setting: next, `Nc1cccnc1N`: “inactive”; `Cc1cc(O)c(C(C)(C)C)cc1C(C)(C)C`: “inactive”; `CCCCC(CC)COC(=O)c1ccc(N(C)C)cc1` (stereo not given): “inactive”.
Same read-out and setting: under `CCCCCCCCCCCCC[N+](C)(C)Cc1ccccc1` stands “inactive”.
Same read-out and setting: next, `CCCCCC/C=C/CCCCCCCC(=O)O`: “inactive”; `Nc1cc([N+](=O)[O-])cc(Cl)c1O`: “inactive”.
On to `CCN(CC)c1ccc2c(c1)Oc1cc(N(CC)CC)ccc1C21OC(=O)c2ccccc21`, for which the outcome was inactive.
Same read-out and setting: under `CC(C)(C)c1cc(CCC(=O)OCC(COC(=O)CCc2cc(C(C)(C)C)c(O)c(C(C)(C)C)c2)(COC(=O)CCc2cc(C(C)(C)C)c(O)c(C(C)(C)C)c2)COC(=O)CCc2cc(C(C)(C)C)c(O)c(C(C)(C)C)c2)cc(C(C)(C)C)c1O` stands “inactive”; under `OCC(F)(F)C(F)(F)C(F)(F)C(F)(F)C(F)(F)C(F)(F)C(F)(F)C(F)(F)CO`, “inactive”.
Still for that read-out and setting: next, `CN(C)C(C)(C)CO`: “inactive”.
Take `CCN(CC)c1ccc(C=O)cc1`: the AC50 is 25.8 µM (active).
Take `CSc1ccc(O)cc1C`: the outcome was inactive.
Same read-out and setting: next, `NCC(F)(F)C(F)(F)C(F)(F)C(F)(F)C(F)(F)C(F)(F)F`: “inactive”.
Same read-out and setting: next, `CCOC(=O)CC(=O)C(F)(F)C(F)(F)F`: “inactive”.
Same read-out and setting: under `CC1CCCCC1` stands “inactive”.
Regarding `Brc1ccccn1`, the outcome was inactive.
The same measure, in the same setting: next, `NC(=O)C(F)(F)C(F)(F)C(F)(F)C(F)F`: “inactive”; `O=C1c2ccccc2C(=O)c2c(Cl)cccc21`: “inactive”.
On the same count and under the same terms, next, `C=CC(=O)OCCC(F)(F)C(F)(F)C(F)(F)C(F)(F)F`: “inactive”; `c1ccc(C[P+](c2ccccc2)(c2ccccc2)c2ccccc2)cc1`: “inactive”.
The same measure, in the same setting: next, `CC(=O)CCC(C)C`: “inactive”; `O=C1C=CC(=O)N1c1ccc(Cc2ccc(N3C(=O)C=CC3=O)cc2)cc1`: “inactive”.
Take `CCN(CC)c1ccc(C=O)c(O)c1`: the compound was called inactive.
Still for that read-out and setting: next, `C[C@]12CC[C@H]3C(=CCc4cc(O)ccc43)[C@@H]1CCC2=O`: “inactive”.
Still for that read-out and setting: next, `Cc1cc(=O)[nH]c(C(C)C)n1`: “inactive”.
For `Cc1ccc(O)c(-n2nc3ccccc3n2)c1`, the outcome was inactive.
For the compound `CCCCCCCCCCCC(=O)Cl`, the call was inactive.
The same measure, in the same setting: under `O=C(O)C(F)(F)C(F)(F)C(F)(F)C(F)(F)C(F)(F)C(F)(F)C(F)F` stands “inactive”; under `CCC(C)CO` (stereo not given), “inactive”.
On the same count and under the same terms, next, `CCCCCCCCCCCCCC[P+](CCCC)(CCCC)CCCC`: “inactive”; `CCCC(=O)OCC(COC(=O)CCC)OC(=O)CCC`: “inactive”.
Take `O=C(F)C1(F)C(F)(F)C(F)(F)C(F)(F)C(F)(F)C1(F)F`: the call was inactive.
`CCN=c1cc2oc3cc(NCC)c(C)cc3c(-c3ccccc3C(=O)OCC)c-2cc1C`: the result was inactive.
The same measure, in the same setting: next, `CC(=O)C=O`: “inactive”; `CCN(CCO)S(=O)(=O)C(F)(F)C(F)(F)C(F)(F)C(F)(F)C(F)(F)C(F)(F)C(F)(F)C(F)(F)F`: “inactive”; `OCCCC(F)(F)C(F)(F)C(F)(F)C(F)(F)C(F)(F)C(F)(F)C(F)(F)C(F)(F)F`: “inactive”.
